The record followed here is PubChem BioAssay (NCI).

What all share (test): NCI-60 one-dose screen, 48 h (100 = growth as untreated, 0 = no growth, -100 = all killed)
Holding throughout (conditions): 10 µM unless noted

Test [1] has as its system T-47D breast.
Test [2] deals with BT-549 breast.
Test [3] concerns MDA-MB-435 melanoma.
The test system of test [4] is MCF7 breast.
The test system of test [5] is HCT-116 colon.
Test [6] deals with HCC-2998 colon.
The subject of test [7] is KM12 colon.
For test [8], the system named is SW-620 colon.

The panel holds about 83,000 compounds, 20% with a hit somewhere; the sample as a whole holds those more often.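 Cells were grown in 96-well plates and exposed to the test compound at a single concentration for 48 hours; results are reported as percent growth, with values below 10 considered active.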 A number with no mark means an inactive call. The source made the active and inactive calls.

On to `COc1ccc(/C=C2\N=C(c3ccccc3)N(C(=O)c3ccccc3O)NC2=O)cc1`, for which the growth in test [1] is 96.6%; in test [2] it was 92%; in test [3], 95%; in test [4] it was 92.8%; in test [5], 92%; in test [6], 93.7%. In addition, the growth in test [7] is 92%.

Turning to `COc1ccc(/C=C\c2cc(OC)c(OC)c(OC)c2)cc1OC(=O)c1cccc(Cn2cc(CCOC(=O)c3cccc(Cn4nnc5c4C(=O)c4ccccc4C5=O)c3)nn2)c1`, the growth in test [1] is 67.6%; in test [2] it was 27%; in test [3], -36.3% (active); in test [4], 8.36% (active); in test [5], 6.52% (active); in test [6], 17.6%. In test [7], the growth is 9.04% (active).

Take `ClC(Cl)c1nc(-c2cccnc2)n2nc(-c3ccccc3)cc2n1`: the growth in test [1] is 50.2%; in test [2], 68.4%; in test [3] it was 0.991% (active); in test [4], 50.6%; in test [5], 0.678% (active); in test [6], -68.7% (active). Also, in test [7], the growth was 2.3% (active).

For the molecule `COc1ccc(-n2c(=S)sc3c(Cl)nc(C)nc32)c(OC)c1`, the growth in test [1] was 51.3%; in test [2] it was 90.8%; in test [3], 30.9%; in test [4] it was 13.8%; in test [5], 0.658% (active); in test [6], 35.4%. In addition, the growth in test [7] was 25.4%.

Turning to `Cc1nc2c3c(ncn2n1)Oc1c(c(=O)[nH]c2ccccc12)C3c1ccc(Cl)cc1` (configuration not stated), the growth is 86% in test [1]; -52.7% (active) in test [2]; 102% in test [3]; 91.6% in test [4]; 88.8% in test [5]; 102% in test [6]. Also, the growth in test [7] was 99.2%.

In the case of `O=C(O)C1CCCCN1c1nc(Cl)nc(Cl)n1` (configuration not stated), the growth in test [1] is 99%; in test [2], 103%; in test [8], 101%; in test [4], 100%; in test [5], 111%; in test [6] it was 101%. For the same molecule, the growth in test [7] is 111%.

Turning to `O=C1NC(=C(Cl)Cl)/C(=N/S(=O)(=O)N2CCC(C3(C(F)(F)F)N=N3)CC2)N1`, the growth is 47.5% in test [1]; 99.4% in test [2]; 70.7% in test [3]; 74.6% in test [4]; 95.4% in test [5]; 60.5% in test [6]. In addition, in test [7], the growth is 93.7%.

Take `COc1ccc(-c2nc3sc(-c4cc(OC)c(OC)c(OC)c4)nn3c2/C=C2/C(=O)Nc3ccc(F)cc32)cc1`: the growth in test [1] was -24.9% (active); in test [2], 41.5%; in test [3] it was -28.6% (active); in test [5] it was 29.7%; in test [6], -55% (active); in test [7] it was 13.7%.

As to `N#Cc1c(Nc2ccccc2)nc2n(c1=O)-c1ccccc1Sc1ccccc1-2`, the growth was 55.9% in test [1]; 82.3% in test [2]; 82.8% in test [3]; 99.2% in test [8]; 82.9% in test [5]; 102% in test [6]. For the same molecule, the growth in test [7] was 97.9%.

Consider `C=C1C(=O)O[C@H]2[C@H]1CC/C(Cn1cc(CNC(=O)c3cc4ccccc4[nH]3)nn1)=C\CC[C@@]1(C)O[C@@H]21`, for which the growth in test [1] is 48.7%; in test [2] it was 87.9%; in test [3], 26.5%; in test [4] it was 9.93% (active); in test [5] it was 4.22% (active); in test [6] it was 96%. For the same molecule, the growth in test [7] was 68.9%.

Take `CCN(CC)c1ccc2[nH]c3c(C(N)=O)cc(=O)c(=O)c=3oc2c1`: the growth in test [1] is -0.924% (active); in test [2] it was 38.9%; in test [3], -4.76% (active); in test [4] it was -31.5% (active); in test [5], -10.9% (active); in test [6], -5.4% (active). Also, the growth in test [7] was 9.09% (active).

As for `COc1ccc(-c2c(N)n[nH]c2-c2cc(OC)c3c(c2)OCCO3)cc1`, the growth in test [1] is 66.1%; in test [2] it was 74.4%; in test [3], -24.1% (active); in test [4] it was 57.6%; in test [5] it was 57.2%; in test [6], 75%. For the same molecule, the growth in test [7] was 40.4%.

As for `O=C(Nc1ccncc1)C(=O)c1cn(S(=O)(=O)c2ccccc2F)c2ccccc12`, the growth in test [1] was 41.8%; in test [2], 39.1%; in test [8], 15.6%; in test [4] it was 21.5%; in test [5] it was 20.4%; in test [6] it was 57.2%. For the same molecule, the growth in test [7] is 19.2%.

Regarding `Cn1c2ccc(Br)cc2c2c3c(c4c5ccccc5[nH]c4c21)C(=O)N(O)C3=O`, the growth is -24.1% (active) in test [1]; -85.2% (active) in test [2]; -59.3% (active) in test [3]; -12.2% (active) in test [8]; -34.7% (active) in test [5]; -87.4% (active) in test [6]. Further, the growth in test [7] was -65.8% (active).

For `COc1ccc(S(=O)(=O)Nc2cc(/C=C\c3cc(OC)c(OC)c(OC)c3)cc(OC)c2OC)cc1`, the growth was 86.6% in test [1]; 26.6% in test [2]; -26.3% (active) in test [3]; 26.4% in test [8]; 5.64% (active) in test [5]; 17.7% in test [6]. The growth in test [7] was 10%.

As to `Cc1ccc(-c2cc3nc(C(Cl)Cl)nc(-c4ccccc4C)n3n2)cc1`, the growth in test [1] is 49.7%; in test [2], 88.7%; in test [3], -2.12% (active); in test [4] it was 70.3%; in test [5] it was 49.6%; in test [6] it was 81.8%. Also, the growth in test [7] is 26.1%.

For the molecule `NC1=NC(SCc2ccccc2CCl)c2ncn(Cc3ccccc3CCl)c2N1` (configuration not stated), the growth was 35.8% in test [1]; 56.4% in test [2]; 30.9% in test [3]; 25.2% in test [4]; 7.53% (active) in test [5]; 79.4% in test [6]. The growth in test [7] is 48.5%.

In the case of `CCOc1cc2c(Cl)ncnc2c(OCC)c1OCC`, the growth was 76.3% in test [1]; 75.1% in test [2]; 78.5% in test [3]; 52.4% in test [4]; 49.6% in test [5]; -45.3% (active) in test [6]. In addition, the growth in test [7] was 71.6%.

With `O=C(O)COc1ccc(-c2cssc2=S)cc1`, the growth was 95.5% in test [1]; 116% in test [2]; 102% in test [3]; 93.2% in test [4]; 109% in test [5]; 125% in test [6]. In test [7], the growth was 109%.

Consider `CC1=NC2=CC=CC3=NC(C(Cl)(Cl)Cl)=NC(=N1)N23`, for which the growth was 61.4% in test [1]; 45.9% in test [2]; 77.9% in test [3]; 62.7% in test [4]; 68.3% in test [5]; 57.5% in test [6]. Besides, the growth in test [7] is 85.5%.

`COc1ccc(C2NN=C3c4ccccc4CCC32)cc1` (configuration not stated): the growth is 35.3% in test [1]; 67.4% in test [2]; -15.7% (active) in test [3]; 5.11% (active) in test [4]; 64.4% in test [5]; 67.3% in test [6]. For the same molecule, the growth in test [7] was 26.3%.

For the molecule `Cc1ccc(S(=O)(=O)c2nc(-c3ccccc3)oc2S(C)(=O)=O)cc1`, the growth in test [1] was -42.6% (active); in test [2], 53.4%; in test [3], 59.4%; in test [4], 3.86% (active); in test [5], -61.8% (active); in test [6], 97.4%. Besides, the growth in test [7] was 76.4%.

As to `COc1cc([N+](=O)[O-])c2ncccc2c1O`, the growth was 94.8% in test [1]; 86.9% in test [2]; 51.8% in test [3]; 49% in test [4]; 76.7% in test [5]; 26.2% in test [6]. The growth in test [7] was -2.23% (active).

Take `O=C(Nc1cccc(-n2cc(-c3ccncc3)c(-c3ccc(Cl)c(O)c3)n2)c1)Nc1cc(C(F)(F)F)cc(C(F)(F)F)c1`: the growth is 12.1% in test [1]; -35.9% (active) in test [2]; -31.1% (active) in test [3]; 2.71% (active) in test [4]; -59.1% (active) in test [5]; -56.9% (active) in test [6]. Further, the growth in test [7] is -50.3% (active).

In the case of `CCOC(=O)c1ccc2c(c1)c1c(C)c3cccnc3c(C)c1n2C`, the growth in test [1] is 44.9%; in test [2] it was 79.5%; in test [3], 73.4%; in test [8] it was 34%; in test [5], 23%; in test [6], 86.9%. For the same molecule, the growth in test [7] is 61.4%.

Consider `N/C(=N\C(N)=N\c1nc2ccccc2s1)c1ccncc1`, for which the growth in test [1] is 65.4%; in test [2] it was 61.7%; in test [3], 1.82% (active); in test [4], 42.4%; in test [5], 47.7%; in test [6], 79.1%. Moreover, the growth in test [7] is 52.1%.

Consider `C=C1C(=O)O[C@H]2[C@H]1CC/C(COC(=O)NCc1ccccc1OC)=C\CC[C@@]1(C)O[C@@H]21`, for which the growth was 31.5% in test [1]; 26.7% in test [2]; 44.4% in test [3]; 0.256% (active) in test [8]; -26.1% (active) in test [5]; 93.9% in test [6]. For the same molecule, in test [7], the growth was 62.3%.

As for `Nc1cc2c([nH]c[n+]2CC#CCCl)c(SCC#CCCl)n1`, the growth in test [1] was -60.1% (active); in test [2], -91.2% (active); in test [3], -34.2% (active); in test [8] it was -27.2% (active); in test [5], -98.6% (active); in test [6], -96.9% (active). For the same molecule, in test [7], the growth is -80.2% (active).

For the molecule `C=CCn1c2ccccc2c2c3c(c4c5ccccc5n(CC=C)c4c21)C(=O)N(O)C3=O`, the growth in test [1] was 13%; in test [2], 45%; in test [3], 42.7%; in test [4], 13%; in test [5], 22.3%; in test [6], 36.5%. In test [7], the growth is 26.4%.

For `O=C(c1c[nH]c(=O)c(-c2ccccc2)c1)c1ccccc1O`, the growth in test [1] is 78.4%; in test [2] it was 93.2%; in test [3] it was 96.7%; in test [4] it was 92.6%; in test [5], 90.5%; in test [6], 94.2%. Besides, the growth in test [7] was 89.6%.

In the case of `Cc1[nH]c2ccc(F)cc2c1CCNC(=O)C1CCN(C(=O)c2ccccc2)CC1`, the growth was 68.9% [25 µM] in test [1]; 93.5% [25 µM] in test [2]; 96.7% [25 µM] in test [3]; 93.9% [25 µM] in test [4]; 93.3% [25 µM] in test [5]; 104% [25 µM] in test [6]. Also, the growth in test [7] is 95.6% [25 µM].

In the case of `CNC(=S)NNC(=O)C1CC1`, the growth was 104% in test [1]; 92.1% in test [2]; 114% in test [3]; 96.9% in test [4]; 101% in test [5]; 110% in test [6]. The growth in test [7] is 109%.

For the molecule `COc1ccc(OC)c(C2OC(c3ccc4ccccc4c3O)=NN2C(C)=O)c1` (configuration not stated), the growth in test [1] is 63.7%; in test [2] it was 84.4%; in test [3], 8.75% (active); in test [4] it was 37.3%; in test [5], 55.5%; in test [7] it was 60.1%.

On to `COc1cc2c(c(OC)c1OC)-c1ccc(N)c(=O)cc1[C@@H](NC(C)=O)CC2`, for which the growth in test [1] was 59.7%; in test [2], -12.6% (active); in test [3] it was 6.15% (active); in test [4], 14.9%; in test [5], 1.6% (active); in test [7], -20.1% (active).

For the molecule `Cc1cc(N/N=C/c2nc(-c3ccccc3)oc2C)c2cc(Cl)ccc2n1`, the growth in test [1] was -1.37% (active); in test [2], 87%; in test [3] it was -95.6% (active); in test [4] it was -71.9% (active); in test [5] it was -94.2% (active); in test [6], -77.4% (active). The growth in test [7] was -83.3% (active).
